In PubChem BioAssay (NCATS):
Values without a mark were called inactive. Records with an inconclusive call do not appear. A call without a number means that no potency is given here. The source made the active and inactive calls. Unless noted, calls follow the shape of the dose curve; as a rule, active = well fitted curve in either direction with a large enough effect (not every such curve was filed as active); inconclusive = small, poorly fitted or top-dose-only effect, or another doubt; inactive = flat fitted curve, though single readings scatter.

What was measured:
[1] = AP1 Signaling Pathway (AID 357); settings: ME-180 AP-1-bla reporter, EGF-induced, beta-lactamase ratio, 5 h; at 7.69 µM (top of the series) unless noted;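 also: ME-180 reporter cells stimulated with EGF at its EC50 level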
Outline: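 AP-1-bla ME-180 cells, Opti-MEM + 0.5% dialyzed FBS, plated overnight 37 °C. Cpd titration + EC50 EGF, 5 h 37 °C. CCF4 2.5 h RT; ex 405, em 460/530 ratio → %activity, AC50.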

[2] = biological target: Cytochrome P450 1A2 (Homo sapiens) (UniProt P05177); test: p450-cyp1a2 (AID 410; calls by dose curve; also: potency is read from the fitted curve at half-maximal effect)
Outline: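 Read-out is luminescence from luciferin produced by CYP1A2 demethylation of Luciferin-ME (100uM, at Km). Detection reagent stopped the 60 min NADPH-dependent reaction; signals were normalized to 57 uM furafylline.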

[3] = NFAT Signaling Pathway (AID 444); settings: Jurkat NFAT-bla M1, carbachol, beta-lactamase ratio, 5 h; at 7.69 µM (top of the series) unless noted;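 also: carbachol stimulus at about its EC50 of 1 µM final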
Outline: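 Read-out: CCF4 FRET ratio (460 nm/530 nm) after 1 h RT dye loading, used for %activity and AC50 from titration series. Cells: Jurkat NFAT-β-lactamase/M1 line, treated with compound plus 1 uM carbachol for 5 h, 37 °C.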

[4] = Stat Signaling Pathway (AID 446); settings: ME-180 (cervical carcinoma) SIE beta-lactamase reporter, IL-6 stimulated, 5 h; at 7.69 µM (top of the series) unless noted;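 also: ME-180 cervical cancer cells given 40 pM IL-6 alongside compound; SIE-controlled beta-lactamase reporter measured as 460/530 nm FRET emission ratio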
Outline: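 FRET read-out (405 nm excitation, 460/530 nm emission) of a beta-lactamase reporter under a STAT-inducible element in ME-180 cervical carcinoma cells. Cells with compound receive 40 pM IL-6 for 5 h. Values are normalised to AC90 stimulation and AC90 JAK-inhibitor controls.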

[5] = biological target: Glucocorticoid receptor (Homo sapiens) (UniProt P04150); test: GR-GFP Redistribution (AID 450;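 active = compounds whose dose series gives a full or clear partial fitted curve of increased nuclear translocation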; also: potency is read from the fitted curve at half-maximal effect); settings: U2OS GR-GFP nuclear translocation, laser cytometry, 2 h
[6] = biological target: Glucocorticoid receptor (Homo sapiens) (UniProt P04150); test: GR-EFC Redistribution (AID 451; calls by dose curve; also: potency is read from the fitted curve at half-maximal effect); settings: CHO-K1 GR-EFC translocation, beta-gal luminescence, 2 h
Outline: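 Translocation of GR-ED fusion to nuclear EA restores b-gal, read by luminescence after 1 h room-temperature detection. Engineered CHO-K1 biosensor cells, 1,000/well, exposed 2 h at 37 C to titrations up to 46 uM final.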

[7] = biological target: 3',5'-cyclic-AMP phosphodiesterase 4B (Homo sapiens) (UniProt Q07343); test: qHTS Assay for Inhibitors of PDE-IV (AID 607; active = well fitted activation curve with a large enough effect in the main read-out, with a control signal flat, not every such curve was filed as active)
Outline: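 Cell-based read-out of cAMP via a modified cyclic nucleotide-gated channel and membrane potential dye (535/590 nm) in HEK293 cells expressing PDE4 endogenously. Compounds tested up to 22.9 uM final; 100 uM RO 20-1724 reference.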

[8] = qHTS Assay for Identification of Small Molecule Agonists for Thrombopoietin (TPO) Signaling Pathway (AID 917; active = well fitted curve in the direction sought with a large enough effect; an effect the other way counts as inactive or inconclusive)
Outline: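 First, Ba/F3 cells with human TPO receptor were held overnight without IL-3. Next, compounds and TPO (26 pM final) were added. After 24 hrs at 37 C, luciferase detection reagent was added and luminescence measured following 10 min at room temperature.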

[9] = biological target: Muscarinic acetylcholine receptor M1 (Rattus norvegicus) (UniProt P08482); test: qHTS Assay for Antagonists of Acetylcholine Muscarinic M1 Receptor: Kinetic Measurement of Intracellular Calcium Response (AID 943; active = well fitted curve in the direction sought with a large enough effect; an effect the other way counts as inactive or inconclusive;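 also: Fluo-4 calcium signal as peak divided by basal fluorescence over 4 min; nearly all actives have a fitted effect of over 75% in size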)
Outline: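 Quantitative HTS in CHO-M1 (rat receptor) cells: 10 min compound exposure ahead of 100 nM carbachol, Fluo-4 fluorescence followed 4 min, value expressed as peak-to-basal ratio.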

[10] = biological target: Muscarinic acetylcholine receptor M1 (Rattus norvegicus) (UniProt P08482); test: qHTS Assay for Antagonists of Acetylcholine Muscarinic M1 Receptor: Measurement of IP-One Response (AID 944; active = well fitted curve in the direction sought with a large enough effect; an effect the other way counts as inactive or inconclusive; also: nearly all actives have a fitted effect of over 75% in size)
Outline: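 Antagonism was measured as loss of carbachol-driven (EC80) IP1 accumulation in CHO cells carrying rat M1, using a homogeneous IP-One TR-FRET kit read at 620 and 665 nm.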

[11] = biological target: Pyruvate kinase (Leishmania mexicana) (UniProt Q27686); test: qHTS Validation Assay for Inhibitors of Leishmania Mexicana Pyruvate Kinase (AID 945; active = well fitted curve in the direction sought with a large enough effect; an effect the other way counts as inactive or inconclusive)
Outline: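 Eight-point qHTS titrations in triplicate, data normalized to DMSO neutral control. Reaction: 0.2 nM LmPYK E451W mutant, 0.5 mM PEP, 0.1 mM ADP, 7 mM MgCl2, pH 7.2, one hour at room temperature; luminescent ATP detection.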

[12] = biological target: Pyruvate kinase PKM (Homo sapiens) (UniProt P14618); test: qHTS Assay for Activators of Human Muscle Pyruvate Kinase (AID 954; active = well fitted curve in the direction sought with a large enough effect, not every such curve was filed as active)
Outline: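 ATP production by PKM2 detected via luciferase luminescence after 1 h room-temperature reaction (0.1 nM enzyme, PEP at Km 0.5 mM, ADP 0.1 mM, pH 7.2 imidazole buffer). Inhibition scaled to no-enzyme control; activation referenced to 0.3 nM enzyme wells.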

[13] = biological target: Alpha-galactosidase A (Homo sapiens) (UniProt P06280); test: Counterscreen for Glucocerebrosidase Inhibitors: qHTS Assay for Human alpha-Galactosidase at pH 4.5 (AID 992; active = well fitted curve in the direction sought with a large enough effect; an effect the other way counts as inactive or inconclusive)
Outline: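 Fluorogenic 1536-well qHTS at pH 4.5 (citrate, Tween-20): 2 nM enzyme, 80 uM 4-MU-alpha-galactoside, 20 min room temperature, NaOH/glycine stop. Titration 0.7 nM to 77 uM, data normalized to no-enzyme and full-activity controls, Hill-fitted AC50.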

[14] = biological target: alpha-glucosidase (Oryza sativa, rice) (UniProt Q653V4); test: Counterscreen for Glucocerebrosidase Inhibitors: qHTS Assay for Rice alpha-Glucosidase at pH 5.0 (AID 997; active = well fitted curve in the direction sought with a large enough effect; an effect the other way counts as inactive or inconclusive)
Outline: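 Endpoint fluorogenic assay at pH 5.0: compounds (0.7 nM to 77 uM) titrated against 4 nM rice enzyme and 400 uM 4-MU-alpha-glucoside for 20 min at room temperature; NaOH/glycine stop, read ex 365/em 440 nm, Hill-fitted AC50.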

[15] = biological target: Cytochrome P450 2D6 (Homo sapiens) (UniProt P10635); test: qHTS Assay for Inhibitors and Substrates of Cytochrome P450 2D6 (AID 891; active = well fitted curve in the direction sought with a large enough effect; an effect the other way counts as inactive or inconclusive;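 also: luciferin methyl ether substrate demethylated by CYP2D6 with NADPH regeneration; nearly all actives have a fitted effect of over 60% in size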)
Outline: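 Luminescent read-out of luciferin formed by 5 nM human CYP2D6 demethylating 30 uM Luciferin-ME EGE (Km level) over 60 min at room temperature after NADPH regeneration addition. Data normalized to full inhibition by 1.43 uM quinidine.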

[16] = biological target: Cytochrome P450 2C19 (Homo sapiens) (UniProt P33261); test: qHTS Assay for Inhibitors and Substrates of Cytochrome P450 2C19 (AID 899; active = well fitted curve in the direction sought with a large enough effect; an effect the other way counts as inactive or inconclusive; also: nearly all actives have a fitted effect of over 60% in size; also: potency is read from the fitted curve at half-maximal effect)
Outline: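 5nM enzyme + 10uM Luciferin-H EGE (=KM), 50mM KPO4; cpd pin-transferred, 10 min 37C; NADPH regen, 60 min 37C; stopped w/ luciferin detection reagent, 20 min; luminescence. Normalized to 57uM ketoconazole (AC100).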

[17] = biological target: Guanine nucleotide-binding protein G(i) subunit alpha-1 (Homo sapiens) (UniProt P63096); test: qHTS Assay for Inhibitors of RGS12 GoLoco Motif Activity (Green Fluorophore) (AID 879; active = well fitted curve in the direction sought with a large enough effect; an effect the other way counts as inactive or inconclusive;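 also: negative values mean loss of peptide binding seen as reduced polarization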)
Outline: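 A drop in FITC polarization marked displacement of the FITC-tagged RGS12 GoLoco peptide (10 nM) from Gαi1 (50 nM). Compounds were incubated 10 min at room temperature in Tris pH 7.5 buffer containing 150 mM NaCl, 0.1 mM GDP and 0.05% NP40; unlabeled peptide titration served as control.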

[18] = qHTS Assay for Identification of Small Molecule Antagonists for NFkB Signaling Pathway (AID 895; active = well fitted inhibition curve with a large enough effect in the signal ratio, with a control signal flat, not every such curve was filed as active; the % refers to the signal ratio)
Outline: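 Beta-lactamase reporter read-out (460 and 530 nm emission ratio, 405 nm excitation, 2 hrs substrate loading RT) after 5 hr stimulation with 10 pM TNF alpha in compound-treated NFkB-bla ME-180 cells in low-serum medium.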

[19] = biological target: Mitogen-activated protein kinase 10 (Mus musculus) (UniProt Q61831); test: JNK3 AlphaScreen Assay (AID 530);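 also: kinase came from lysate of stimulated human HepG2 cells; signal reports phosphorylation of biotinylated GST-cJun 1-79 at Ser73 with 10 µM ATP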
Outline: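 Kinase buffer: 20 mM Tris-HCl pH 7.6, 10 mM MgCl2, 1 mM DTT, 0.1 mM Na3VO4, 0.01% Tween-20; ATP 10 uM. Substrate biotin-GST-cJun(1-79), enzyme from activated HepG2 lysates. Detection by Ser73 phospho-antibody AlphaScreen.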

Sequence of Cytochrome P450 2D6 (Homo sapiens) (P10635 whole entry, looked up): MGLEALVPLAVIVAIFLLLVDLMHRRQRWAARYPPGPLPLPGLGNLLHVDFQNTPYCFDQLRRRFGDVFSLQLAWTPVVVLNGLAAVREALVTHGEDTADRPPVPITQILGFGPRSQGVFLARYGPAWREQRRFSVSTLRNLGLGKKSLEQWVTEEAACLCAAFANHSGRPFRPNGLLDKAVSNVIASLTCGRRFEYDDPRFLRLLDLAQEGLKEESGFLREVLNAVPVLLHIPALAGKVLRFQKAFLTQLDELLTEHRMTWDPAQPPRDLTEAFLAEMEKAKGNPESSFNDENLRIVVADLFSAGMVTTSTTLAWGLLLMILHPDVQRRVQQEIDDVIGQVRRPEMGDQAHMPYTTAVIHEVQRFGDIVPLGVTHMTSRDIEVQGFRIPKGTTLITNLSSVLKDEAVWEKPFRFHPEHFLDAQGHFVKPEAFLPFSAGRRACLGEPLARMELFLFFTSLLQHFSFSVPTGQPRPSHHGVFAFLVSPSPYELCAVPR
Sequence of Alpha-galactosidase A (Homo sapiens) (P06280 whole entry, looked up): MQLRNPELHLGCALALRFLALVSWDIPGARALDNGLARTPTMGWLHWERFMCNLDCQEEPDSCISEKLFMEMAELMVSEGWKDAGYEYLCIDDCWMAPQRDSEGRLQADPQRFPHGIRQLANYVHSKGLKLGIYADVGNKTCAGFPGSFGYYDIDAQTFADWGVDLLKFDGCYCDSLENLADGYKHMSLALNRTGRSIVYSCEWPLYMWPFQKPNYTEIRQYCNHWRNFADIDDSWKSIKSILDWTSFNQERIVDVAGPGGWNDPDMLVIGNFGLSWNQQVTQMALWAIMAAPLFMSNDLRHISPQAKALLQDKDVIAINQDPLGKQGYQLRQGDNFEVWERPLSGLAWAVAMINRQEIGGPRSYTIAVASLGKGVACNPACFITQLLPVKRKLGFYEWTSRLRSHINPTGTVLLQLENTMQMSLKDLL
Sequence of Muscarinic acetylcholine receptor M1 (Rattus norvegicus) (P08482 whole entry, looked up): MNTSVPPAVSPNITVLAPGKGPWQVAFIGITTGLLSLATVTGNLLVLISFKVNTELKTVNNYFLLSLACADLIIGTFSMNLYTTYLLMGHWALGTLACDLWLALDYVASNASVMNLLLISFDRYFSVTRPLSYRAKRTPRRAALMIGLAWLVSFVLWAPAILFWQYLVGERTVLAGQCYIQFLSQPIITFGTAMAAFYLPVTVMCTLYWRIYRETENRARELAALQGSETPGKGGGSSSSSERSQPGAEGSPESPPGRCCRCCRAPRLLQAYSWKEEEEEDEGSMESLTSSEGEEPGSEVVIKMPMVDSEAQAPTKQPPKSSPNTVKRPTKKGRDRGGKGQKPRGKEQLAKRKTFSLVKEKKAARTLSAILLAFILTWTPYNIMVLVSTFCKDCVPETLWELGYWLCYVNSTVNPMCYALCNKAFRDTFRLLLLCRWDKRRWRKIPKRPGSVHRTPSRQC
Sequence of Cytochrome P450 1A2 (Homo sapiens) (P05177 whole entry, looked up): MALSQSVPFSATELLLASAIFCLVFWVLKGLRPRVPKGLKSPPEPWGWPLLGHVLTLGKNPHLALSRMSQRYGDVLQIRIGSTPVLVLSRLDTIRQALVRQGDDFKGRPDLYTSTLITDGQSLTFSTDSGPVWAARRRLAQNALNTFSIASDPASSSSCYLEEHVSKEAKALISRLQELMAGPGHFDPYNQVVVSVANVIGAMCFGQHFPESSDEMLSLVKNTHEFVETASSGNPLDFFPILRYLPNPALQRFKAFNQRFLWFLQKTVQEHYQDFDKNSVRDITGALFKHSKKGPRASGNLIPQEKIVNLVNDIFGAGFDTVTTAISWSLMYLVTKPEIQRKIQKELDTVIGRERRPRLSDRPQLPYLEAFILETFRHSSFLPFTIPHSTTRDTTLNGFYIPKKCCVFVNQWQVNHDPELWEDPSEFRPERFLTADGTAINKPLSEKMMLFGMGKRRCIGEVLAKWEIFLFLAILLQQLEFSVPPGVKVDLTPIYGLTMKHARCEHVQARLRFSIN
Sequence of Pyruvate kinase (Leishmania mexicana) (Q27686 2-499 E452W): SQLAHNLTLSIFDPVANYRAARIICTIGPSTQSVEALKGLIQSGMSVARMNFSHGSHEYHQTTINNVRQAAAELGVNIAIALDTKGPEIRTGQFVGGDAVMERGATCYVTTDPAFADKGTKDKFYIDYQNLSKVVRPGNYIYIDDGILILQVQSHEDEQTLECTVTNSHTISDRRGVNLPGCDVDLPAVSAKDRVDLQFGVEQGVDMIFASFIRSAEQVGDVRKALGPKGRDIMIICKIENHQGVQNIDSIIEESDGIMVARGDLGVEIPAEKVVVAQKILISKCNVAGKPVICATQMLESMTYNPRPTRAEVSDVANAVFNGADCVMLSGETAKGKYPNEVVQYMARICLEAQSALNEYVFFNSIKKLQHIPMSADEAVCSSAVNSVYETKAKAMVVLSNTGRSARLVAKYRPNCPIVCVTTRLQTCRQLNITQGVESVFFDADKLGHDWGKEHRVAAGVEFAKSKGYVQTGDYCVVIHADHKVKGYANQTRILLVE
Sequence of Glucocorticoid receptor (Homo sapiens) (P04150 whole entry, looked up, the tested form may be a part): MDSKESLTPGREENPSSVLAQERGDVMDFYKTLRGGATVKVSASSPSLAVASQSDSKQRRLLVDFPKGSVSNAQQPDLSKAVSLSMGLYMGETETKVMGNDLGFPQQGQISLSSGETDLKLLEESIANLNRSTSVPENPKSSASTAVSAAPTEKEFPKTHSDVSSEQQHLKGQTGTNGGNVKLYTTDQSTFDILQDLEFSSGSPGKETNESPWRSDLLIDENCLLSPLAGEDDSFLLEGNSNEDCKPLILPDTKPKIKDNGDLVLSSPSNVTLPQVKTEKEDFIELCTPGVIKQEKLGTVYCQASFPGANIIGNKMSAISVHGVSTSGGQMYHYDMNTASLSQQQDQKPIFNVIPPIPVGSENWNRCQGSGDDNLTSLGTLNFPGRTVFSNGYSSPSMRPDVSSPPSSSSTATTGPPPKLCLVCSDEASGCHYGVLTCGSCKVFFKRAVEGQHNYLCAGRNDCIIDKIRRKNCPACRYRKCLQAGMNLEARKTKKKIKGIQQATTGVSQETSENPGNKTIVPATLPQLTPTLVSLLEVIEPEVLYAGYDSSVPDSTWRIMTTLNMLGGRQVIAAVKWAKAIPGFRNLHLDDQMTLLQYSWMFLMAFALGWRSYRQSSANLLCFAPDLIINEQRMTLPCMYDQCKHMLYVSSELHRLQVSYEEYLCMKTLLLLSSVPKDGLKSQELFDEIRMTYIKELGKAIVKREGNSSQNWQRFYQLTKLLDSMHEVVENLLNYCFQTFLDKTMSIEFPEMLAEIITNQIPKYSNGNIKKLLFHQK
Sequence of Pyruvate kinase PKM (Homo sapiens) (P14618 whole entry, looked up): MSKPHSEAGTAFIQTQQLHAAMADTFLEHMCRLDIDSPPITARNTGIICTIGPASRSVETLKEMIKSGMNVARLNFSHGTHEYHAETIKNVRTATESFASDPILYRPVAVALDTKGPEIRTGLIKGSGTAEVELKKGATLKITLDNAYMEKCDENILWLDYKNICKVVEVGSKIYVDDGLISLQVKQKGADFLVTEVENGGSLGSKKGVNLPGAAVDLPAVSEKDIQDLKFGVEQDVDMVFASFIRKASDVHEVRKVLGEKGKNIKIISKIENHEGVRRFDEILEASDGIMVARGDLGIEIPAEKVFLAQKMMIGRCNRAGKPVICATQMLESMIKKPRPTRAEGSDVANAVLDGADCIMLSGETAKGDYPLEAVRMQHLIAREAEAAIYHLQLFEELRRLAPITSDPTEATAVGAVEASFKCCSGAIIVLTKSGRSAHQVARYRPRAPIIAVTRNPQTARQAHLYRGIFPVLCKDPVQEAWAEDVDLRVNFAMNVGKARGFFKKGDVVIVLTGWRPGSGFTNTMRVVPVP
Sequence of 3',5'-cyclic-AMP phosphodiesterase 4B (Homo sapiens) (Q07343 whole entry, looked up): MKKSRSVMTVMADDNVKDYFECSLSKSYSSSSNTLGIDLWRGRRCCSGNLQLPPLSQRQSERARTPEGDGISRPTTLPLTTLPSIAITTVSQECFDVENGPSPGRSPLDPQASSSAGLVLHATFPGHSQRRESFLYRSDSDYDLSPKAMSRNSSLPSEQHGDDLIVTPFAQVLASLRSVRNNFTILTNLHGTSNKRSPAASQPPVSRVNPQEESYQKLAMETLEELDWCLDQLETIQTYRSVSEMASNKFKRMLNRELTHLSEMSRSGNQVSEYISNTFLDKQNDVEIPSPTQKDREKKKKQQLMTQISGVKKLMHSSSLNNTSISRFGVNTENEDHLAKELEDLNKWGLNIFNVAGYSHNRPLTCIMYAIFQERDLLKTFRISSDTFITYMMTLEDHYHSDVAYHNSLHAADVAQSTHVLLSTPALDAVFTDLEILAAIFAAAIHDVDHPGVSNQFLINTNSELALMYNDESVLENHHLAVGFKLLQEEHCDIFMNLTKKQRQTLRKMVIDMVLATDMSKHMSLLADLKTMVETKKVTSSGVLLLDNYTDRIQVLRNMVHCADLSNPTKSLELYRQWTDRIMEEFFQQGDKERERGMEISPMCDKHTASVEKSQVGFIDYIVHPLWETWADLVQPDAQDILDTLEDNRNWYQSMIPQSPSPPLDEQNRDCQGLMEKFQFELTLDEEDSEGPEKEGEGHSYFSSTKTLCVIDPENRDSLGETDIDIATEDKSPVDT
Sequence of Cytochrome P450 2C19 (Homo sapiens) (P33261 whole entry, looked up): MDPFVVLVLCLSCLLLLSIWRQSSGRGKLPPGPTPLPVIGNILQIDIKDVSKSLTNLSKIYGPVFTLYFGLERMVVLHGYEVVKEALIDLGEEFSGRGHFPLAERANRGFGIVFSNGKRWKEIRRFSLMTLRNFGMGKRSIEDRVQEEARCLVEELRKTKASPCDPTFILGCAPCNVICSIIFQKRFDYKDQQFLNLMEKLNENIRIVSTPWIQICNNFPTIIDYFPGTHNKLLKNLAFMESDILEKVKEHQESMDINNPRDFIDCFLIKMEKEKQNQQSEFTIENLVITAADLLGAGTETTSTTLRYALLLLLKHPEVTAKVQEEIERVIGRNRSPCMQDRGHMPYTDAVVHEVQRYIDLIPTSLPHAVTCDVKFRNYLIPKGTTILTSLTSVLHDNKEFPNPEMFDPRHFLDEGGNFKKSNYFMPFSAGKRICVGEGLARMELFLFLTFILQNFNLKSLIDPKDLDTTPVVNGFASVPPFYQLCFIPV

Compound | activity change, negative = inhibition [1] | Potency [2] | activity change, negative = inhibition [3] | activity, negative = inhibition [4] | Potency [5] | Potency [6] | Potency [7] | outcome [8] | Potency [9] | Potency [10] | outcome [11] | outcome [12] | outcome [13] | Potency [14] | Potency [15] | Potency [16] | outcome [17] | Potency [18] | Potency [19]
OC[C@@H]1O[C@H](O)[C@@H](Cl)[C@H](O)[C@@H]1O | -0.164% [at 38 µM] | inactive | 4.5% [at 38 µM] | 14% [at 38 µM] | > 46 µM | > 46 µM | inactive | inactive | inactive | inactive | inactive | inactive | inactive | inactive | – | – | – | – | –
N[C@@H](C(=O)O)[C@H](O)C(=O)O | -4.8% [at 38 µM] | inactive | -3.19% [at 38 µM] | 8.48% [at 38 µM] | > 46 µM | > 46 µM | inactive | – | – | – | – | – | – | – | inactive | inactive | – | – | –
CC(C)[C@H]1C(=O)C(C(N)=O)=C(O)[C@]2(O)C(=O)C3=C(O)c4c(O)ccc(N(C)C)c4C[C@H]3C[C@@H]12 | 0.478% [at 38 µM] | inactive | 8.64% [at 38 µM] | 1.38% [at 38 µM] | > 46 µM | > 46 µM | inactive | – | inactive | inactive | inactive | inactive | inactive | inactive | – | – | inactive | inactive | –
C[C@H]1C[C@@H]2[C@H]3CCC4=CC(=O)C=C[C@@]4(C)[C@@]3(Cl)[C@@H](O)C[C@]2(C)[C@]1(OC(=O)c1ccco1)C(=O)CCl | -22% [at 17.2 µM] | 5.01 µM (active) | -27.1% [at 17.2 µM] | -1.49% [at 17.2 µM] | – | – | inactive | – | – | – | – | – | – | – | – | – | – | – | inactive
COc1cc([C@H](O)C(=O)O)ccc1O | 5.25% [at 38 µM] | inactive | -1.26% [at 38 µM] | 4.86% [at 38 µM] | > 46 µM | > 46 µM | inactive | inactive | inactive | inactive | inactive | inactive | inactive | inactive | – | – | – | – | –
COc1cc2c3cc1Oc1cc(ccc1O)C[C@@H]1c4c(cc(OC)c(O)c4Oc4ccc(cc4)C[C@H]3[N+](C)(C)CC2)CC[N+]1(C)C | 5.87% | inactive | 0.638% | 21.4% | – | – | inactive | – | – | – | – | – | – | – | – | inactive | – | – | inactive
CO/N=C(\C(=O)N[C@@H]1C(=O)N2C(C(=O)[O-])=C(C[N+]3(C)CCCC3)CS[C@@H]12)c1csc(N)n1 | 2.79% [at 17.2 µM] | inactive | -16.9% [at 17.2 µM] | 11.5% [at 17.2 µM] | – | – | inactive | – | – | – | – | – | – | – | – | – | – | – | inactive
C[C@@H]1C(=O)N(C)C(=O)c2nc[nH]c21 | -6.31% [at 38 µM] | inactive | -19.2% [at 38 µM] | 15% [at 38 µM] | > 46 µM | > 46 µM | inactive | inactive | – | – | inactive | inactive | inactive | inactive | – | – | inactive | inactive | –
c1cc(CSSCc2ccncc2)ccn1 | -3.12% | 2 µM (active) | 12.2% | -6.55% | > 46 µM | – | inactive | – | – | – | – | – | – | – | – | 1.26 µM (active) | – | – | inactive
N[C@@H](C(=O)O)[C@@H]1C[C@H]1C(=O)O | -6.47% [at 38 µM] | inactive | 4.34% [at 38 µM] | 16.9% [at 38 µM] | – | > 46 µM | – | – | – | – | – | – | – | – | inactive | inactive | – | – | inactive
C[C@H](N)C(=O)OC(C)(C)Cc1ccc(Cl)cc1 | 9.46% [at 38 µM] | 0.631 µM (active) | 18.9% [at 38 µM] | 24.9% [at 38 µM] | – | – | inactive | inactive | – | inactive | inactive | inactive | inactive | inactive | – | 3.98 µM (active) | – | – | inactive
[N-]=[N+]=Nc1ccc(C(=O)CSC[C@@H](NC(=O)CC[C@@H](N)C(=O)O)C(=O)NCC(=O)O)cc1 | -0.0447% [at 38 µM] | inactive | -3.2% [at 38 µM] | 10.6% [at 38 µM] | > 46 µM | > 46 µM | inactive | inactive | inactive | inactive | inactive | inactive | inactive | inactive | – | – | – | inactive | –
O=C(O)CCC/C=C\C[C@H]1[C@@H](/C=C\[C@@H](O)C2Cc3ccccc3C2)[C@H](F)C[C@H]1O | -14.7% [at 38 µM] | inactive | 14.3% [at 38 µM] | 9.41% [at 38 µM] | > 46 µM | – | inactive | – | – | – | – | – | – | – | inactive | – | – | – | inactive
C[C@@H](C(=O)O)c1ccc(C[C@@H]2CCCC2=O)cc1 | 14.5% [at 38 µM] | inactive | 11.1% [at 38 µM] | – | – | – | inactive | inactive | – | inactive | inactive | inactive | inactive | inactive | – | inactive | – | inactive | inactive
